Measurements: the supplement of paper PMC11732987, “Enantioselective OTUD7B fragment discovery through chemoproteomics screening and high-throughput optimisation” (Communications Chemistry, 2025)

Experiments:
Experiment in all cases: log2 ratio of Biotin-Ahx-Ub-VS probe labelling (fragment/DMSO); higher = less target engagement (more negative = stronger competition), active = hit call of the paper (q ≤ 0.05, log2 ratio ≤ -1)
Conditions in all cases: compound concentration: 200 uM; treatment time: 3 h
USP34 = USP34 (UniProt Q70CQ2)
Method in brief: (§1)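 Each value is an average log2 ratio of fragment to vehicle, tested by unpaired t-test. The underlying Spectronaut label-free quantities were global-median-normalised, and only proteins with ≥2 unique peptides were included. Triplicate HEK293T lysate samples (495 µg) were exposed to fragment at 200 µM or vehicle for 3 h, then to Biotin-Ahx-Ub-VS at 0.5 µM final for 1 h, before NeutrAvidin enrichment of labelled DUBs, LysC and trypsin digestion, and diaPASEF LC-MS/MS.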

USP36 = target: T1, USP36 (UniProt Q9P275)
T1 sequence (whole entry): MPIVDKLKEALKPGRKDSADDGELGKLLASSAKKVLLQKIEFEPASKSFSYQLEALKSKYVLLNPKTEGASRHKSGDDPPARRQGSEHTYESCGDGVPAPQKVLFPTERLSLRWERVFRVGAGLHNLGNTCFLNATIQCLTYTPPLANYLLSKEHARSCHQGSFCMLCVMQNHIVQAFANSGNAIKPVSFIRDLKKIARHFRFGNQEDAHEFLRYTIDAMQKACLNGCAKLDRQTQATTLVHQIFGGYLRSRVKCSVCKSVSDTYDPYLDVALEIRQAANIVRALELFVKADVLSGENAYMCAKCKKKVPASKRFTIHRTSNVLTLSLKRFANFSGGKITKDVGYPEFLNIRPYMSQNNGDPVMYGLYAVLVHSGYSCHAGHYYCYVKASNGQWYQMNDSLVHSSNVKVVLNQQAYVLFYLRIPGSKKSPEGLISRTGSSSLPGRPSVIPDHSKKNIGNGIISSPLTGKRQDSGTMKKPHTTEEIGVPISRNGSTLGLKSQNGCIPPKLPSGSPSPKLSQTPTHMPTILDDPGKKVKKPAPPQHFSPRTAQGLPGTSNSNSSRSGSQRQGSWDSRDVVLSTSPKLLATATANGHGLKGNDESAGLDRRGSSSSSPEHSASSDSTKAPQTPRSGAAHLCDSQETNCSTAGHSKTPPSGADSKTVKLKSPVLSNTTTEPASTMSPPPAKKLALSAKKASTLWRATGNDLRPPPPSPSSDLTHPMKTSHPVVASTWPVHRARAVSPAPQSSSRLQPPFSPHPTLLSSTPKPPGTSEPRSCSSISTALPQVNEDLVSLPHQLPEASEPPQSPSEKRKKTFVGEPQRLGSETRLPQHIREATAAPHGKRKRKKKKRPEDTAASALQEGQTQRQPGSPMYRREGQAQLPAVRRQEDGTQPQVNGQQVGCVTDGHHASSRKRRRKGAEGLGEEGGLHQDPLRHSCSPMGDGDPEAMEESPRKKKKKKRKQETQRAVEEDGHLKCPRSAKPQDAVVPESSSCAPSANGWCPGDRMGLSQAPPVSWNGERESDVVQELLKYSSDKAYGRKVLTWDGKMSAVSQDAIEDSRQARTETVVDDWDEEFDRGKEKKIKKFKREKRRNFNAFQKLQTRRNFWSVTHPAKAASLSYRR
Method in brief: as §1

USP38 = target: T2, USP38 (UniProt Q8NB14)
T2 sequence (whole entry): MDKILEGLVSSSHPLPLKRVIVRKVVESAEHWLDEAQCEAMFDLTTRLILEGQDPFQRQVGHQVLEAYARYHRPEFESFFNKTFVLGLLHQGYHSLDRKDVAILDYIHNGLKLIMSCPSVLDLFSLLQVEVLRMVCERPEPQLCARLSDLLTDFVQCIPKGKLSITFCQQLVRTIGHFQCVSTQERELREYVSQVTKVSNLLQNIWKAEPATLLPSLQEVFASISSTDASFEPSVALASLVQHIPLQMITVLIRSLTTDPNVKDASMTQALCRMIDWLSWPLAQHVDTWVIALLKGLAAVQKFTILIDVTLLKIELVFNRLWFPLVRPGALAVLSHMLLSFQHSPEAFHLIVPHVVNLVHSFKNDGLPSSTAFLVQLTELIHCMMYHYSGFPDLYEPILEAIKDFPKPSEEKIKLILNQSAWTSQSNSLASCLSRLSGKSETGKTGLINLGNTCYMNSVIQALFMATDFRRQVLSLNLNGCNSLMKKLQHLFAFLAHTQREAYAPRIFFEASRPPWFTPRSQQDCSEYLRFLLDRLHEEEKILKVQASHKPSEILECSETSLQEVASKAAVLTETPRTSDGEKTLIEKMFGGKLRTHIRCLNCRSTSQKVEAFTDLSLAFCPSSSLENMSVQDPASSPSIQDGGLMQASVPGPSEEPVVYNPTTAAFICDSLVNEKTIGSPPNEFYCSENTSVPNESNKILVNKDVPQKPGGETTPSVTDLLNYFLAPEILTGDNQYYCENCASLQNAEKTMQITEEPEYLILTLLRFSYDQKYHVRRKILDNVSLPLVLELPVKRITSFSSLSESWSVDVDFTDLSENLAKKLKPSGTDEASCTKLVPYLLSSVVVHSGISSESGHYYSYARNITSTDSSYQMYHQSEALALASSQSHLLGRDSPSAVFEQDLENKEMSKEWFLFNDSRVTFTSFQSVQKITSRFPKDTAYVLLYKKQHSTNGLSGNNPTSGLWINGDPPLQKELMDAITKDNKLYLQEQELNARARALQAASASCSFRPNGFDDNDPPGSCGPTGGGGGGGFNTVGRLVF
Method in brief: as §1

USP39 = target: T3, USP39 (UniProt Q53GS9)
T3 sequence (whole entry): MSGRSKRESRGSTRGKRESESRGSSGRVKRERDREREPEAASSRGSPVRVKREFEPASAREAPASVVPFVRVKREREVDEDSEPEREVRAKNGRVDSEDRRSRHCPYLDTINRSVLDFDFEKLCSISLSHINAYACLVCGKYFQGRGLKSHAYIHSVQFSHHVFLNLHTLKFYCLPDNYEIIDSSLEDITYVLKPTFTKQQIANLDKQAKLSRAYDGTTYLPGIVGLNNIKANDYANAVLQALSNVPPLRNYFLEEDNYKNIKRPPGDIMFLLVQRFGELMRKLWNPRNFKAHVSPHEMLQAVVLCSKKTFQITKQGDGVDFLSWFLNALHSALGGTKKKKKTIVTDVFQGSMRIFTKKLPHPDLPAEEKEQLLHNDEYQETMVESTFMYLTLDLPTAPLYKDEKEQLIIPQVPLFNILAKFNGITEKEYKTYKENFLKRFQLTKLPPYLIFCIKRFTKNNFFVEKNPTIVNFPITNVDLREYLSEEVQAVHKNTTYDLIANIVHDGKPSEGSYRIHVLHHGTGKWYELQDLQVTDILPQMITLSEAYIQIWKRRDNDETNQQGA
Method in brief: as §1

USP4 = target: T4, USP4 (UniProt Q13107)
T4 sequence (whole entry): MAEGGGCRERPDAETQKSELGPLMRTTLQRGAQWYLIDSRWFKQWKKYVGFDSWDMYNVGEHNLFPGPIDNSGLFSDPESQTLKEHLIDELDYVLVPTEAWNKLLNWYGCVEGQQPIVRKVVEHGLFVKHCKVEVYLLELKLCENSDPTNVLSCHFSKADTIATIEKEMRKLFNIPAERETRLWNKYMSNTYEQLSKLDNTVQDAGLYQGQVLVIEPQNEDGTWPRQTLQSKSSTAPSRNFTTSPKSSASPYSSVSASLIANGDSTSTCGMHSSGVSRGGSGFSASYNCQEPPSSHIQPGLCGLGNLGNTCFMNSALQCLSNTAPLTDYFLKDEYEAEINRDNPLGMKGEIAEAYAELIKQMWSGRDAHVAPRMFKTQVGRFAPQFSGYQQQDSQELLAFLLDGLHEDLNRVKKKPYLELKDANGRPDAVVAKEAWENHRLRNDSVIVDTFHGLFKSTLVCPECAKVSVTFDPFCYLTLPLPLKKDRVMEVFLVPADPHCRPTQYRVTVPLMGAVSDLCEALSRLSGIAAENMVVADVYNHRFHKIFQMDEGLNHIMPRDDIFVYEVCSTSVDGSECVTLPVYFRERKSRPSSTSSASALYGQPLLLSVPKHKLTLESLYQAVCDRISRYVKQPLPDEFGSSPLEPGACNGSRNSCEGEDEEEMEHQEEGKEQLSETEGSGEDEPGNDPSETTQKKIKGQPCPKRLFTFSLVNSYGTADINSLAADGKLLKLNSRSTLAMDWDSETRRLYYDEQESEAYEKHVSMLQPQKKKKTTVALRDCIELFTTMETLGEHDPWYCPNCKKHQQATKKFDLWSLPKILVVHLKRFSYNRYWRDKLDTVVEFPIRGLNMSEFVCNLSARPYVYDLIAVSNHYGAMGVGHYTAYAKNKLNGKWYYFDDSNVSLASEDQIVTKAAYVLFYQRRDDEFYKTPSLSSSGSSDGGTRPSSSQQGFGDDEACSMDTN
Method in brief: as §1

Measured: log2 ratio of Biotin-Ahx-Ub-VS probe labelling

Chain of USP34 (Q70CQ2 whole entry, the tested form may be a part): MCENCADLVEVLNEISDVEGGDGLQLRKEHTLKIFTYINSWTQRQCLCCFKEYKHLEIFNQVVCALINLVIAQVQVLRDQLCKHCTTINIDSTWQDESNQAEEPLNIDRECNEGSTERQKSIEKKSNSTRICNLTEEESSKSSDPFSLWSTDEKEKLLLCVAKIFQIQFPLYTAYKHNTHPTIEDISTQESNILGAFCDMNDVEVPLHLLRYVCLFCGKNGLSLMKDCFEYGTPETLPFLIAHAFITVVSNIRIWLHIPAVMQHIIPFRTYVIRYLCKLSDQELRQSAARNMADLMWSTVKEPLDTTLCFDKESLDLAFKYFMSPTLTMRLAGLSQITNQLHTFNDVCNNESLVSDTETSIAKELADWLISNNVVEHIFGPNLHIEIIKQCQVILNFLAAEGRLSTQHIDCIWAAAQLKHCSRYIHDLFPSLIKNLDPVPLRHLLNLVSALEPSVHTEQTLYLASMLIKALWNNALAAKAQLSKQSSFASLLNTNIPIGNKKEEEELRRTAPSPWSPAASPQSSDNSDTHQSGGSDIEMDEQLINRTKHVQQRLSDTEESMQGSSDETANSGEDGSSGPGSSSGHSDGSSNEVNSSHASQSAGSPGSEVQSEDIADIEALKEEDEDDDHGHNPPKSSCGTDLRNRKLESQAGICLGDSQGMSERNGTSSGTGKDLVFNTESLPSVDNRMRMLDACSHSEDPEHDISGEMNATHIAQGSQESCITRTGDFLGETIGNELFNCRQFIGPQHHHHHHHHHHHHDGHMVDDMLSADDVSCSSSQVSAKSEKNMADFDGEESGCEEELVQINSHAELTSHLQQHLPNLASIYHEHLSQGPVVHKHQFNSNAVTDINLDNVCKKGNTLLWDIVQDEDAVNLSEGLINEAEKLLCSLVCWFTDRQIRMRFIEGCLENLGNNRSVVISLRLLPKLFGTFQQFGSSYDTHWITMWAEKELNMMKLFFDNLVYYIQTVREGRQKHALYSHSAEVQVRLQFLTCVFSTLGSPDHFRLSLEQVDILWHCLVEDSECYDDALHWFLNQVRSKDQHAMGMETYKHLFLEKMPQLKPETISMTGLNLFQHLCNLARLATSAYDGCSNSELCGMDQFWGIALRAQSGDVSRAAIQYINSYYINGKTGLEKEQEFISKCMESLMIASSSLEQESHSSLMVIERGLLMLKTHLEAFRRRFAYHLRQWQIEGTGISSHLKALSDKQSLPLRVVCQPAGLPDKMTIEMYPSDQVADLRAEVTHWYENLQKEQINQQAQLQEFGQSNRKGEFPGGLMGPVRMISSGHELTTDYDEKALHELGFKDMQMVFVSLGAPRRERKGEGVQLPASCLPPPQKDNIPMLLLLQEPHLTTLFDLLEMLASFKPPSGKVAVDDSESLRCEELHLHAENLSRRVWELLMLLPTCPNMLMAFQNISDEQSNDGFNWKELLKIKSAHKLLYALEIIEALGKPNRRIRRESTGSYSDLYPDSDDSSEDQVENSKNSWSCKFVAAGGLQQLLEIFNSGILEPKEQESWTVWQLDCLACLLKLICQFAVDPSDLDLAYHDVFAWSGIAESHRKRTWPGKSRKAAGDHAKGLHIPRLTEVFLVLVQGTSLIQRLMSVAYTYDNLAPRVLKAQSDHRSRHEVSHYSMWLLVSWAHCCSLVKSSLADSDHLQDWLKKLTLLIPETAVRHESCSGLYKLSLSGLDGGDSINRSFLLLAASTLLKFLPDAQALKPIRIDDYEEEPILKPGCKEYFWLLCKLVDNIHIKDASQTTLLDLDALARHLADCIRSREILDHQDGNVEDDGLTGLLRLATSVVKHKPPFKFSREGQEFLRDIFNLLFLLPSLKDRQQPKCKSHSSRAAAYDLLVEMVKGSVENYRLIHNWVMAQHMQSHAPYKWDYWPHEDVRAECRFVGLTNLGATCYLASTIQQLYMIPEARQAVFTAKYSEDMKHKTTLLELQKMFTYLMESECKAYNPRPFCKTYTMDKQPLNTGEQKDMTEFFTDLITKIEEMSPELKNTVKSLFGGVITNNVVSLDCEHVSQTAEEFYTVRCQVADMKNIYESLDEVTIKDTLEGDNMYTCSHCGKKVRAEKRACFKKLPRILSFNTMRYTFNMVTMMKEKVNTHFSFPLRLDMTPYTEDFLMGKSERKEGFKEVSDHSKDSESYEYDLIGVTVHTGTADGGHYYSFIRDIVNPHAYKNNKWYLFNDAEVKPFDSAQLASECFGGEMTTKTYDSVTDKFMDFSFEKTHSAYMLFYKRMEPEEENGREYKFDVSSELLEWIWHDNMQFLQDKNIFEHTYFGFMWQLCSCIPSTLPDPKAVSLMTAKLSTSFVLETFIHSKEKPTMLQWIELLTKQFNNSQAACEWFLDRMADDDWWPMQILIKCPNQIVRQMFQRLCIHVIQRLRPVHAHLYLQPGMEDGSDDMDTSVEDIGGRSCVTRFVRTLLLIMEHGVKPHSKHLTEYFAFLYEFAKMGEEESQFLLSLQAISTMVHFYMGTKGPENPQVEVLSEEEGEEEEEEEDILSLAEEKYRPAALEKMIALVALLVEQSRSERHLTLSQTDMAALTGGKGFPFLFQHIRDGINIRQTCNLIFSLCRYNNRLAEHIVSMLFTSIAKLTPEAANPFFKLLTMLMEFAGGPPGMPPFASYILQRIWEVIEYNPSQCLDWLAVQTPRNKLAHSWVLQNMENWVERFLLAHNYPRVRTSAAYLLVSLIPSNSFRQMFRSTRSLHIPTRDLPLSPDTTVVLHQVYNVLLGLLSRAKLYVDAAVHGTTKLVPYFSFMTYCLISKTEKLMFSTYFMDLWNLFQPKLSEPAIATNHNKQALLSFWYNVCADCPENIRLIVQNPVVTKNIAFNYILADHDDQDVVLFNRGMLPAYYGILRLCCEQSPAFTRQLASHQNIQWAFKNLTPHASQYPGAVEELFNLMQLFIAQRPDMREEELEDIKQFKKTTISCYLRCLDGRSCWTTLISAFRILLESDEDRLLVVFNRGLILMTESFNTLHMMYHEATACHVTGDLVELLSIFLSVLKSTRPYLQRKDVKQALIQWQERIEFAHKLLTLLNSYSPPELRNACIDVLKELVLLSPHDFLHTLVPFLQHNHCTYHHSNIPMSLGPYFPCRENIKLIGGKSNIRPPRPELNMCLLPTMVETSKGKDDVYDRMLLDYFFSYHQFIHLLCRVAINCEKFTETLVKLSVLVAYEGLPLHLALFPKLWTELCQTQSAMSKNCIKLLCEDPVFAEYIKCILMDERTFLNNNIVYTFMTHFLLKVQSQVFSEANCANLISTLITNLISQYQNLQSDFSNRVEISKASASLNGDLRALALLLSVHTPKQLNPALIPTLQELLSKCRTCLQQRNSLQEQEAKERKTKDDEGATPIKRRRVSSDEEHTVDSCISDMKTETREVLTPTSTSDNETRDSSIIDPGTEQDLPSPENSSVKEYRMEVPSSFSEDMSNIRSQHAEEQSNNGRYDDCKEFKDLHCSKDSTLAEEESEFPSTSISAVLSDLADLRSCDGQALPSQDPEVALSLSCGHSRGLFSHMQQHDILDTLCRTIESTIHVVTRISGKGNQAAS

Cl.Cn1c(CNC(=O)CCl)nc2cccnc21
inactive: USP34 -0.174 | USP36 -0.125 | USP38 0.0315 | USP39 0.234 | USP4 -0.102
